The list is not random: actives were taken first. Their share in the collection is about 3.2%.
LMNA splice mod = LMNA splicing modulation. actives 0.01% (n = 200,000). Potency, µM (titrated, usually from 46.1 µM), for inactives: top-dose ratio change, negative = inhibition, usual class: inhibitors. HeLa LMNA splicing GFP/RFP minigene ratio, 48 h. AID 1487; active means well fitted inhibition curve with a large enough effect in the signal ratio, with a control signal flat, not every such curve was filed as active; inconclusive means small, poorly fitted or top-dose-only effect, or effect the other way, or a change in a side signal; the % refers to the signal ratio; further: potency means the concentration at half of the fitted maximal effect; on the % scale 0 is the no-effect control and ±100 the full control effect
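S3 HeLa stable clones carrying a lamin A-EGFP splicing minigene plus DsRed2 were seeded at 600 cells/well in Opti-MEM with 2% FBS, pin-dosed and incubated 48 h at 37°C. Acumen cytometry (488 nm) gave the GFP/RFP total-intensity ratio.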
Tau fibril FP = inhibitors of human tau fibril formation | P10636 | K18 P301L tau heparin fibrillization, Alexa594 FP, 6 h | Potency, µM (series often up to 57.7 µM), for inactives: top-dose activity, negative = inhibition, most hits filed as inhibitors | actives 0.39% (n = 280,000); further: potency means the concentration at half of the fitted maximal effect; on the % scale 0 is the no-effect control and ±100 the full control effect; nearly all actives have a fitted effect of over 55% in size
Target sequence (P10636 561-689 P618L limits assumed): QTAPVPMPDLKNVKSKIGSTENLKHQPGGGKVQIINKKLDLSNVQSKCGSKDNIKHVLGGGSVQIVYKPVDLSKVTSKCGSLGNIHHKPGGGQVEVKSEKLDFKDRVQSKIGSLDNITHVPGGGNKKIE
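Read-out: fluorescence polarization of Alexa 594-labeled tau (0.24 uM), 555 nm excitation, 632 nm emission. Mixtures held 15 uM unlabeled K18 P301L, compound and 20 uM heparin, pH 7 acetate buffer, incubated 6 hr at 37 C.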
KDM4E inh = blocks human JMJD2E demethylase activity. Potency, µM (titrated, usually from 57.1 µM), inactives show top-dose activity change, negative = inhibition, most hits filed as inhibitors. AID 2147. actives 1.6% (n = 230,000). JMJD2E catalytic domain, FDH-coupled NADH fluorescence (FDH is formaldehyde dehydrogenase);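 further: potency means the concentration at half of the fitted maximal effect; 0% = wells with enzyme and -100% = buffer wells without enzyme; nearly all actives have a fitted effect of over 50% in size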
Target sequence (B2RXH2 1-337 limits assumed): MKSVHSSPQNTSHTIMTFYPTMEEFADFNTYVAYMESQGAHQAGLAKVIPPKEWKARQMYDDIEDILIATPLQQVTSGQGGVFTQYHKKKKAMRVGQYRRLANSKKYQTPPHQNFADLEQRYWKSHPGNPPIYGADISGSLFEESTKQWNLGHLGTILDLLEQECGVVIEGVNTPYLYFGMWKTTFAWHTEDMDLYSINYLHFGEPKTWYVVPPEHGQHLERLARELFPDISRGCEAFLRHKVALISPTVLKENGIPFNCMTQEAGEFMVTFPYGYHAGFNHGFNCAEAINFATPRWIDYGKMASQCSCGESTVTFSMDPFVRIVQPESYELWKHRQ
CBFb RUNX1 block = inhibitors of human CBF-beta and RUNX1 interaction | Q01196+Q13951 | AlphaScreen CBFb-His/RUNX1-biotin binding, biochemical | Potency, µM (titrated, usually from 59.8 µM), inactives show at the highest dose activity, negative = inhibition, usual class: inhibitors | 230,000 tested, under 10 active | AID 1477; further: % of control where 0% means no effect
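CBFb-His/RUNX1-biotin, 30 nM each, preincubated 20 min RT; compound 15 min RT; Ni + streptavidin beads 50 ng each, 90 min RT; AlphaScreen read.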
Tau fluor counter = counter-screen for tau fibril formation inhibitors. tau K18 P301L Alexa594 fluorescence, heparin fibrillization. Potency, µM (series often up to 57.7 µM), without a hit: top-dose activity change, negative = decrease. actives 0.93% (n = 280,000); further: potency means the concentration at half of the fitted maximal effect; on the % scale 0 is the no-effect control and ±100 the full control effect; nearly all actives have a fitted effect of over 55% in size
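Human tau K18 P301L (15 uM unlabeled, 0.24 uM Alexa 594-labeled) in 100 mM sodium acetate pH 7 with 20 uM heparin, 6 hr at 37 C. ThT 30 uM added, 1 hr ambient; Alexa 594 FP and total fluorescence read at 555/632 nm.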
Tau ThT inhib = tau fibrillization inhibition (ThT binding); P10636; recombinant tau K18 P301L (four-repeat tau fragment), heparin-induced fibrillization, ThT fluorescence; Potency, µM (doses to about 57.4 µM), inactives show top-dose activity, negative = inhibition, most hits filed as inhibitors; actives 2.1% (n = 270,000); further: potency means the concentration at half of the fitted maximal effect; on the % scale 0 is the no-effect control and ±100 the full control effect; nearly all actives have a fitted effect of over 55% in size
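Heparin-induced (20 uM) aggregation of recombinant human K18 P301L tau, 15 uM unlabeled with 0.24 uM labeled, pH 7 acetate buffer, 6 hr at 37 C with compound. Fibrils quantified by 30 uM ThT fluorescence after 1 hr ambient incubation.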
Numbers without * were called inactive; ? = inconclusive; · = not tested or not shown; [ ] = remark or other dose. Unless noted, the call rests on the fitted dose curve; in most records, active means well fitted curve in the direction sought with a large enough effect; inconclusive means small, poorly fitted or top-dose-only effect, or another doubt; inactive means no such curve, though single readings can be large; an effect the other way counts as inactive or inconclusive.

SMILES	LMNA splice mod	Tau fibril FP	KDM4E inh	CBFb RUNX1 block	Tau fluor counter	Tau ThT inhib
COc1ccc(/C=N/NC(=O)c2cccc([N+](=O)[O-])c2)cc1OC(=O)c1ccccc1	?	-5%	-4%	-17%	11µM*[quencher]	-21%
OCCN1CCN(C(c2cccs2)c2ccc3cccnc3c2O)CC1 (stereo unspecified)	-8%	?	8.9µM*	-29%	-16%	?
CCOc1ccccc1-c1nnc(SCc2ccc(Cl)cc2)o1	·	-8%	·	·	-20%	?
Brc1ccc(-c2csc(-c3c[nH]c4ccccc34)n2)cc1	?	-6%	?	-9%	?	?
Cc1nc(NC(=O)c2cc3c(C)nn(-c4ccccc4)c3s2)sc1C(=O)Nc1ccccc1	-1%	?	-29%	1%	-22%	-19%
Fc1ccc(Nc2nc3ccccc3c3nncn23)c(Cl)c1	·	-14%	·	·	-14%	-15%
COc1ccccc1NC(=O)CSc1nc2ccccc2c(=O)n1CCC(=O)NC1CCCCC1	-4%[46 µM]	-7%	·	·	0%	6%
COC(=O)c1cccc(N2C(=O)C(Cl)=C(N3CCOCC3)C2=O)c1	9%	28µM*	-2%	3%	?	14µM*
Cc1cccc(OCCNc2cc(N3CCN(CCO)CC3)ccc2[N+](=O)[O-])c1	-6%	-10%	-5%	-18%	?	28µM*
O=C1/C(=C/c2ccncc2)CCC/C1=C\c1ccncc1	·	5µM*	-7%	-4%	-17%	5µM*
CC1=C(c2ccc(C)cc2)S(=O)(=O)NC1=NCc1cccc(F)c1	·	-6%	·	·	-4%	-8%
CCOC(=O)c1cccc(NC(=O)COc2ccc([N+](=O)[O-])cc2)c1	1%	-5%	9%	-4%	?	?
Cc1cc(C(c2ccc(C)o2)c2ccc(C)o2)c(O)c([N+](=O)[O-])c1	-9%	-6%	-21%	?	-26%	?
Cc1ccc(NC(=O)N/C=C/c2ccc(Cl)cc2)cc1	-4%	5%	1%	-5%	4%	-1%
O=C(N/N=C/c1c[nH]c2ccccc12)C1CC1(c1ccccc1)c1ccccc1 (stereo unspecified)	?	-3%	-12%	-11%	7.1µM*[quencher]	-11%
CCOc1ccc(NC2C=CS(=O)(=O)C2)cc1 (stereo unspecified)	-3%	0%	-5%	3%	-17%	35µM*
CC(C)(C)OC(=O)NCCCC1=CC2=CC(=O)C(C)(OC(=O)c3ccc(Cl)nc3)C(=O)C2=CO1 (stereo unspecified)	·	9%	-21%	-21%	-2%	-7%
CCn1c2ccccc2c2cc(NC(C)=O)ccc21	-11%	4%	-9%	-2%	-22%	-8%
C/C(=N\Nc1cccc([N+](=O)[O-])c1)c1ccccc1O	·	?	-8%	-8%	5µM*[quencher]	?
Cc1cc(C2=CC(C)(c3cc(C)oc3C)Nc3nc(C(F)(F)F)nn32)c(C)o1 (stereo unspecified)	-9%	?	?	0%	-11%	28µM*
COc1ccc(OC)c([C@@H]2Nc3ccc(C(=O)O)cc3[C@@H]3C=CC[C@@H]32)c1	4%[46 µM]	5%	·	·	-11%	?
Cc1ccccc1NC(=O)CSc1nnc(-c2ccco2)c(-c2ccco2)n1	12%	8.9µM*	?	?	?	7.9µM*
Cc1nc(NC(=O)c2ccccc2)sc1-c1csc(Nc2ccc(Cl)cc2Cl)n1	18%	7%	?	2%	?	?
COc1ccc2c(c1)OC/C(=C\c1ccc(OC)c(O)c1)C2=O	·	-5%	20µM*	-15%	?	4.5µM*
N#Cc1ccc(NC(=O)Nc2cccc(C#N)c2)cc1	?	?	0%	0%	?	?
SMILES	LMNA splice mod	Tau fibril FP	KDM4E inh	CBFb RUNX1 block	Tau fluor counter	Tau ThT inhib
C[C@@H]1O[C@@H](Oc2c(-c3cc(O)c(O)c(O)c3)oc3cc(O)cc(O)c3c2=O)[C@H](O)[C@H](O)[C@H]1O	-3%	?	2.2µM*	?	?	?
Cc1ccc(S(=O)(=O)/C(C#N)=C/c2c[nH]c3ccccc23)cc1	?	13µM*	-11%	-9%	10µM*[quencher]	?
Cn1c(-c2ccccc2)c(/C=N/NC(=O)c2ccc(O)cc2)c2ccccc21	?	2%	?	-12%	20µM*[quencher]	?
Cc1nc(NC(=O)CC(C)C)sc1-c1csc(Nc2ccc(Cl)cc2)n1	9%[0.0737 µM]	6%	-27%	-13%	11µM*[quencher]	?
Cc1cccc(N2C(=O)CC(SC(=Nc3ccccc3)Nc3ccccc3)C2=O)c1 (stereo unspecified)	-10%	?	1%	1%	?	-3%
N#C/C(=C\c1ccc(Sc2nc3ccccc3[nH]2)o1)c1ccccc1	?	-11%	?	-7%	?	?
COc1ccc(NC(=O)c2c(NCc3ccc(C)o3)sc3c2CCC(C)C3)c(OC)c1 (stereo unspecified)	?	-9%	·	·	?	?
Cc1oc2c(cc(NS(=O)(=O)c3ccc(Br)cc3)c3ccccc32)c1C(=O)OCc1ccccc1	·	?	·	·	?	-11%
Nc1nnc(CC(=O)N/N=C/c2ccc(-c3ccccc3)o2)s1	?	2%	?	-5%	-12%	?
Cn1nnnc1SCC(=O)Nc1ccccc1N1CCOCC1	5%	-2%	-2%	2%	-4%	-6%
CC(=O)c1sc2nc(-c3ccco3)ccc2c1N	·	-2%	?	·	?	7.1µM*
Cc1cccc(N/N=C/c2ccc(O)c(O)c2O)c1	·	16µM*	3.2µM*	-17%	?	10µM*
COc1ccc(C)cc1NS(=O)(=O)c1ccc2c(c1)[C@H]1C=CC[C@H]1[C@@H](c1cccc(Cl)c1)N2	·	10%	·	·	?	?
O=C1c2ccccc2C(=O)C1c1nccc2ccccc12	5%	-8%	0%	-3%	-18%	1.4µM*
C=CCn1c(O)c(CN2CCCCC2)c(C)c(C#N)c1=O	7%[9.22 µM]	?	?	1%	-25%	25µM*
COc1ccccc1Cc1nc2ccccc2nc1SCC(=O)Nc1cccc(Cl)c1C	?	-4%	·	·	-6%	8%
O=C(/C(=C/O)N=Nc1ccccc1)c1ccncc1	?	-3%	-4%	-11%	-19%	14µM*
Cc1ccc(-c2nc3c4ccccc4n(CC(=O)N4CCN(c5ccc(F)cc5)CC4)c(=O)n3n2)cc1	18%[46 µM]	-10%	·	·	1%	-7%

Assay outcomes: PubChem, National Center for Advancing Translational Sciences (NCATS)
